These results are taken from PubChem BioAssay (NCATS).

Assay [1] in a line: qHTS profiling for inhibitors of Plasmodium falciparum proliferation (AID 504749). Further: nearly all actives have a fitted effect of over 60% in size.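 On activity, negative = inhibition: 0% = DMSO vehicle and full inhibition = artemisinin control.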 The following applies: P. falciparum in erythrocytes, SYBR Green DNA, 72 h. In outline:
(§1)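 SYBR Green fluorescence of parasite DNA, read after lysis and overnight dark incubation, measured growth over 72 h in erythrocyte culture at 0.3% parasitemia and 2.5% hematocrit. Data normalised to DMSO and 0.29 uM artemisinin, with plate-drift correction.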
In general terms: qHTS replaces the single test concentration by a dilution series.

In the next assay the test system is 3D7. Described as above. The following applies: P. falciparum in erythrocytes, SYBR Green DNA, 72 h; series mostly up to 28.7 µM. In outline:
as §1

Setting [2] is: at 28.7 µM (top of the series), parasite line A.
[3] abbreviates: at 28.7 µM (top of the series), parasite line B.

SMILES strings stand for the structures. Records with an inconclusive call do not appear. Unmarked numbers belong to inactive results. Active and inactive are the calls of the source. The call rests on the fitted dose curve; in most records, active means well fitted inhibition curve with a large enough effect; inconclusive means small, poorly fitted or top-dose-only effect; inactive means flat fitted curve, though single readings scatter.
Potency means the concentration at half of the fitted maximal effect.

As to `CCCCCCCCCCCC(=O)N(CCO)CCO`, the activity, negative = inhibition in assay [1] (setting [2]) was -3.5%; in assay [1] (setting [3]), 9.6%. Moreover, in the assay on 3D7, the Potency result was “inactive”.

As for `O=C(O)C1=C(CSc2nnnn2CS(=O)(=O)O)CS[C@@H]2[C@H](NC(=O)[C@H](O)c3ccccc3)C(=O)N12`, the activity, negative = inhibition in assay [1] (setting [2]) is -7.54%; in assay [1] (setting [3]), 1.69%. In the assay on 3D7, the Potency entry is “inactive”.

Consider `O=c1[nH]c(=O)n([C@H]2C[C@H](O)[C@@H](CO)O2)cc1/C=C/Br`, for which the activity, negative = inhibition was 6.74% in assay [1] (setting [2]) and -10.9% in assay [1] (setting [3]). In addition, the Potency entry in the assay with 3D7 is “inactive”.

As for `C[C@H](N)C(=O)N[C@@H](C)P(=O)(O)O`, the activity, negative = inhibition in assay [1] (setting [2]) was 12.4%; in assay [1] (setting [3]), 10.4%. Moreover, the Potency entry with 3D7 was “inactive”.

With `CCCCCCCCCCCCOCCCN`, the activity, negative = inhibition was -4.13% in assay [1] (setting [2]) and 8.54% in assay [1] (setting [3]). Further, the Potency entry with 3D7 was “inactive”.

For `O=C(O)Cc1nn(Cc2ccc(Br)cc2F)c(=O)c2ccccc12`, the activity, negative = inhibition is 0.835% in assay [1] (setting [2]) and -5.83% in assay [1] (setting [3]). Also, the Potency entry with 3D7 was “inactive”.

With `CC12CCC(C1)C(C)(C)C2=O` (configuration not stated), the values for the activity, negative = inhibition in assay [1] (setting [2]) and in assay [1] (setting [3]) were 8.34% and 10.9%, respectively. The Potency entry with 3D7 is “inactive”.

For `CC(C)[C@@H](N)C(=O)O`, the activity, negative = inhibition is 1.17% in assay [1] (setting [2]) and 12.2% in assay [1] (setting [3]). Further, the Potency result in the assay on 3D7 is “inactive”.

As for `CC(C)(COP(=O)(O)OP(=O)(O)OC[C@H]1O[C@@H](n2cnc3c(N)ncnc32)[C@H](O)[C@@H]1OP(=O)(O)O)C(O)C(=O)NCCC(=O)NCCS` (some centres not stated), the activity, negative = inhibition was 7.03% in assay [1] (setting [2]) and 2.39% in assay [1] (setting [3]). Besides, the Potency entry in the assay with 3D7 was “inactive”.

With `O=C(O)CCCC/C=C(\c1ccccc1)c1cccnc1`, the activity, negative = inhibition is 3.33% in assay [1] (setting [2]) and 8.41% in assay [1] (setting [3]). Also, the Potency result in the assay with 3D7 is “inactive”.

`COc1ccccc1N1CCN(CCCC(=O)c2ccc(F)cc2)CC1`: the activity, negative = inhibition was -16.2% in assay [1] (setting [2]) and 9.5% in assay [1] (setting [3]). For the same molecule, in the assay with 3D7, the Potency result is “inactive”.

Turning to `COc1cc(NCCCC(C)N)c2ncccc2c1` (configuration not stated), the Potency in assay [1] (parasite line A) was 2 µM (active); in assay [1] (parasite line B), 0.891 µM (active); in the assay on 3D7, 2 µM (active).

In the case of `O=P(O)(O)O`, the activity, negative = inhibition in assay [1] (setting [2]) is 1.79%; in assay [1] (setting [3]), 16.4%. Moreover, in the assay with 3D7, the Potency entry is “inactive”.

Take `CN1CCC(OC(=O)C(Oc2ccc(Cl)cc2)Oc2ccc(Cl)cc2)CC1`: the activity, negative = inhibition in assay [1] (setting [2]) is 7.76%; in assay [1] (setting [3]), -8.26%. The Potency entry in the assay on 3D7 is “inactive”.

Consider `O=C(O)c1ccc(OCCn2ccnc2)cc1`, for which the activity, negative = inhibition is 13.9% in assay [1] (setting [2]) and 6.25% in assay [1] (setting [3]). Moreover, the Potency entry with 3D7 was “inactive”.

Take `NCC[C@H](O)C(=O)N[C@@H]1C[C@H](N)[C@@H](O[C@H]2O[C@H](CN)[C@@H](O)[C@H](O)[C@H]2O)[C@H](O)[C@H]1O[C@H]1O[C@H](CO)[C@@H](O)[C@H](N)[C@H]1O`: the activity, negative = inhibition was 2.54% in assay [1] (setting [2]) and 0.715% in assay [1] (setting [3]). The Potency entry in the assay on 3D7 was “inactive”.

For `O=C(/C=C/c1cccc(F)c1)NC1CC1`, the results for the activity, negative = inhibition in assay [1] (setting [2]) and in assay [1] (setting [3]) were -17.7% and -9.61%, respectively. The Potency result in the assay with 3D7 was “inactive”.

As to `C[Si](C)(C)O[Si](C)(C)C`, the activity, negative = inhibition in assay [1] (setting [2]) was 4.89%; in assay [1] (setting [3]), 10.8%. For the same molecule, in the assay with 3D7, the Potency entry is “inactive”.

With `CC(=O)Oc1cccc(C(=O)O)c1OC(C)=O`, the activity, negative = inhibition in assay [1] (setting [2]) is 7.04%; in assay [1] (setting [3]), 3.67%. Further, the Potency entry in the assay with 3D7 was “inactive”.

For `O=C(CCCCCCCCCCCCC1CCCC1)Nc1ccc(S(=O)(=O)c2ccc(NC(=O)CCCCCCCCCCCCC3CCCC3)cc2)cc1`, the activity, negative = inhibition in assay [1] (setting [2]) is -2.51%; in assay [1] (setting [3]), 13.1%. Besides, in the assay with 3D7, the Potency entry is “inactive”.

For the molecule `O=C(O)/C=C/C(=O)Nc1ccc(S(=O)(=O)Nc2nccs2)cc1`, the activity, negative = inhibition in assay [1] (setting [2]) is 17.5%; in assay [1] (setting [3]), -1.66%. Besides, in the assay with 3D7, the Potency entry was “inactive”.

Consider `Cc1cccc(Nc2ncccc2C(=O)O)c1C`, for which the activity, negative = inhibition was 2.92% in assay [1] (setting [2]) and 1.25% in assay [1] (setting [3]). In addition, the Potency result in the assay on 3D7 was “inactive”.

Turning to `Oc1ccc(Cl)c2c1CCC2`, the activity, negative = inhibition in assay [1] (setting [2]) is 6.7%; in assay [1] (setting [3]), 4.51%. For the same molecule, the Potency entry in the assay on 3D7 is “inactive”.

Turning to `CCCCC[C@H](O)/C=C/[C@H]1[C@H](O)CC(=O)[C@@H]1C/C=C\CCCC(=O)O`, the activity, negative = inhibition was 7.21% in assay [1] (setting [2]) and 0.0897% in assay [1] (setting [3]). The Potency result with 3D7 is “inactive”.

On to `C[C@H](O)CN(C)C`, for which the results for the activity, negative = inhibition in assay [1] (setting [2]) and in assay [1] (setting [3]) were 9.28% and 3.53%, respectively. Besides, the Potency result in the assay on 3D7 is “inactive”.

In the case of `C=CC(C)(O)CC/C=C(\C)CCC=C(C)C` (configuration not stated), the activity, negative = inhibition is 2.76% in assay [1] (setting [2]) and -4.38% in assay [1] (setting [3]). The Potency result in the assay with 3D7 was “inactive”.

As for `CCOC(=S)SSC(=S)OCC`, the activity, negative = inhibition in assay [1] (setting [2]) is 12.6%; in assay [1] (setting [3]) it was -0.533%. Also, in the assay with 3D7, the Potency entry is “inactive”.

In the case of `CCCCCCCCCCCCCCCCCC(=O)OC[C@@H](O)[C@H]1OC[C@H](O)[C@H]1O`, the activity, negative = inhibition is -5.9% in assay [1] (setting [2]) and -8.53% in assay [1] (setting [3]). The Potency result with 3D7 was “inactive”.

Consider `CCN(CC)CCOc1ccccc1OC`, for which the activity, negative = inhibition is -4.79% in assay [1] (setting [2]) and -3.67% in assay [1] (setting [3]). Further, the Potency result in the assay on 3D7 is “inactive”.

With `O=C(O)COc1ccccc1/C=N/NC(=O)c1ccncc1`, the activity, negative = inhibition in assay [1] (setting [2]) was 7.51%; in assay [1] (setting [3]), 0.92%. Moreover, in the assay with 3D7, the Potency result was “inactive”.

For the molecule `CN=C1C=CC(=C(c2ccc(N(C)C)cc2)c2ccc(N(C)C)cc2)C=C1`, the Potency was 0.562 µM (active) in assay [1] (parasite line A), 0.398 µM (active) in assay [1] (parasite line B) and 0.708 µM (active) in the assay with 3D7.

`O=C1NCCN1c1ncc([N+](=O)[O-])s1`: the activity, negative = inhibition in assay [1] (at 12.8 µM (top of the series), parasite line A) was -20%; in assay [1] (at 12.8 µM (top of the series), parasite line B), -14.4%.

In the case of `CCC(=O)c1ccc2c(c1)N(CCCN1CCN(CCO)CC1)c1ccccc1S2`, the Potency is 10 µM (active) in assay [1] (parasite line A) and 11.2 µM (active) in assay [1] (parasite line B).

In the case of `O=C1c2ccccc2C(=O)C1c1ccc(Cl)cc1`, the activity, negative = inhibition in assay [1] (setting [2]) is 10.7%. Also, in the assay with 3D7, the Potency result was “inactive”.

On to `CCCCCCOC(=O)c1cccnc1`, for which the activity, negative = inhibition in assay [1] (setting [2]) is 6.05%; in assay [1] (setting [3]) it was -29.8%. The Potency result with 3D7 is “inactive”.
